# Hits are enriched below; roughly 3.5% of the tested compounds scored in any of these assays.
# TMEM16A act = TMEM16A chloride channel activators or potentiators, primary screen, cell-based, HTS; Anoctamin-1 (Mus musculus), Q8BHY3; HEK293 TMEM16A/YFP-H148Q/I152L, iodide quench fluorescence; stronger effect = lower value; 0.3% of 340,000 active; AID 623877, 2012; B-score at 10 µM;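 active means fluorescence-ratio B-score plate-corrected deviation score at least 3 library SD below zero, with starting fluorescence score within 5 deviations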;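 further: channel opened by trigger with iodide after compound preincubation; score built on the fluorescence ratio of max minus min over baseline; more negative score means more quench and so TMEM16A activation or potentiation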
# ANO1 block = TMEM16A chloride channel inhibitors, primary screen, cell-based, HTS | Anoctamin-1 (Mus musculus), Q8BHY3 | HEK293 TMEM16A/YFP iodide influx fluorescence, ionomycin | normalized B-score (activity score, 25-100; higher = stronger inhibition) at 10 µM | 1.2% of 310,000 active | AID 588511, 2011;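 active means ratio plate-corrected score three or more library SD toward inhibition, starting fluorescence score within five deviations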;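 further: score derived from kinetic fluorescence span divided by baseline fluorescence per well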
# KCNK9 block = KCNK9 potassium channel inhibitors, primary screen, HEK293 cells, thallium flux. Potassium channel subfamily K member 9 (Homo sapiens), Q9NPC2. FluxOR thallium flux fluorescence; stronger effect = lower value. B-score at 10 µM. 1.2% of 310,000 active;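 active means ratio B-score over 3 SD below the library mean, with starting fluorescence within 5 SD of its mean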;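 further: negative B-score means less thallium flux so channel inhibition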
# KCNK3 block = human KCNK3 channel inhibitors, primary screen, CHO cells, FluxOR thallium flux, B-score; B-score at 10 µM; FluxOR fluorescence; stronger effect = lower value; Potassium channel subfamily K member 3 (Homo sapiens), O14649; AID 602410, 2012; 0.84% of 340,000 active;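 active means B-score under library mean minus 4 SD, starting fluorescence ratio at most library mean plus 5 SD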;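 further: more negative B-score means stronger inhibition of thallium flux through KCNK3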
# Kir21 block = inhibitors of mouse Kir2.1 inward-rectifier potassium channel; 0.85% of 310,000 active; B-score at 10 µM; AID 1672, 2009; HEK293-Kir2.1, FluxOR thallium flux fluorescence; stronger effect = lower value;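 active means fluorescence ratio B-score at or below minus 3 SD of library scores, with starting-brightness B-score within 2 SD, cut at about -4.2 in these data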;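 further: channel flux triggered by added potassium and thallium sulfate stimulus; B-score of peak minus minimum fluorescence over baseline after thallium stimulus; more negative B-score means stronger Kir2.1 block with less thallium influx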
# Target sequence (P35561 whole entry, looked up): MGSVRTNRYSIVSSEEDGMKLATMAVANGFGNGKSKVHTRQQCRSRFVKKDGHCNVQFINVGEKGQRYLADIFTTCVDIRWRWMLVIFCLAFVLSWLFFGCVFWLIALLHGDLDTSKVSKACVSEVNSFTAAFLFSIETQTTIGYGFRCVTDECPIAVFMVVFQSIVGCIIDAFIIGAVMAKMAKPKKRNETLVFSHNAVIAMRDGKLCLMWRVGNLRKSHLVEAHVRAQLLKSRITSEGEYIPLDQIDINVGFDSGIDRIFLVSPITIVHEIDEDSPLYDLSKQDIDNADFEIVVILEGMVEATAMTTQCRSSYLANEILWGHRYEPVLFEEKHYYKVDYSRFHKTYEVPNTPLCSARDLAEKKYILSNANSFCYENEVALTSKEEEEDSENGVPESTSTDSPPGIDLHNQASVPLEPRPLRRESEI
# TMEM16A reconf = TMEM16A chloride channel inhibitors, confirmation, cell-based, re-confirmation | HEK293 TMEM16A/YFP-H148Q, iodide quench fluorescence; ionomycin added to raise cell calcium | inhibition, % at 10 µM | AID 652189, 2013 | shares compounds with ANO1 block | 39% of 2,300 active;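 active means mean duplicate percent inhibition, scaled so buffer wells are 0 and the reference blocker 100, over three buffer SD above buffer mean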
# HEK293 Ca mobil = calcium mobilization in TMEM16A/YFP HEK293 cells, confirmation, counter-screen for TMEM16A inhibitor project; shares compounds with ANO1 block; Fluo4 calcium mobilization; calcium response (% of ionomycin), % at 10 µM; 2% of 2,300 active;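 active means duplicate-averaged calcium signal over 20% of the ionomycin maximum, relative to buffer baseline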;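 further: each well's signal is peak minus trough fluorescence divided by its pre-addition baseline; 0% = buffer wells and 100% = ionomycin wells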
# Parental YFP cnt = iodide YFP quench changes in parental YFP-HEK293, counter-screen for TMEM16A inhibitor project, cell-based. YFP ratio F(max-min)/F0 at 10 µM. shares compounds with ANO1 block. AID 652233, 2013. 2,300 tested, under 10 active. ionomycin;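 active means yellow fluorescent protein signal ratio exceeding the buffer control mean by over 5 SD of those controls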;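 further: ratio is mean of duplicate wells from kinetic YFP trace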
# ClC-1 inh = ClC-1 chloride channel inhibition, selectivity assay for TMEM16A inhibitor project, cell-based, voltage-dependent ClC-1. CHO ClC-1-YFP, iodide influx fluorescence quench; iodide control reads 0, buffer control 100. ratio percent, % at 10 µM. shares compounds with ANO1 block. AID 652236, 2013. 2,300 tested, under 10 active;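 active means duplicate-mean ratio percent above the mean of iodide-only control wells, which defines zero, plus 5 of their SD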;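 further: higher percent means stronger block of ClC-1 iodide influx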
# * = called active by the depositor; i = inactive; / = not tested or not shown.
SMILES,TMEM16A act,ANO1 block,KCNK9 block,KCNK3 block,Kir21 block,TMEM16A reconf,HEK293 Ca mobil,Parental YFP cnt,ClC-1 inh
Cc1cccc2c(SCC(N)=O)nc(-c3ccccc3)nc12,i,100*,i,i,-1.2,i,i,-1.2,-12
Cc1ccc(C(=O)N[C@@H](C)CN2C3=NC[C@H](C(C)C)N3C[C@H]2Cc2ccc(O)cc2)cc1Br,i,i,i,i,-2.4,/,/,/,/
Cc1ccc2c(c1)[nH]c1c(N3CCN(Cc4ccccc4)CC3)ncnc12,i,25*,i,i,-0.07,25%*,i,-1,-24
C/C(=C\C(=O)c1ccc(C)cc1)NCc1ccc(F)cc1,i,100*,i,i,-1.3,i,i,-1,-19
N#CC1(NC(=O)CN2C(=O)NC3(CCCCCC3)C2=O)CCCCC1,i,/,/,i,/,/,/,/,/
Cc1cnc(NC(=O)c2ccc3c(c2)OCCO3)s1,i,/,/,i,/,/,/,/,/
CCOc1ccc(C(=O)N2CCc3cc(OC)c(OC)cc3C2)cc1OCC,i,i,i,i,-0.01,/,/,/,/
Cc1ccc(-n2c(SCC(=O)Nc3cccc(S(N)(=O)=O)c3)nc3ccccc32)cc1,i,i,i,i,1.6,/,/,/,/
COc1ccccc1-c1nnc(SCC(=O)Nc2ccc(Cl)cc2Cl)o1,i,i,i,i,1.8,/,/,/,/
O=C(c1cc2ccccc2oc1=O)N1CCN(CCc2ccccc2)CC1,i,25*,i,i,-0.14,i,i,-1.1,-15
Cc1nnsc1S(=O)c1ccc(Cl)cc1 (stereo not drawn),i,i,i,i,1.3,/,/,/,/
COc1ccc(CNCC(O)(c2ccccc2)c2ccccc2)cc1OC,i,i,i,i,-0.84,/,/,/,/
Oc1c(Br)cc(Br)cc1C=Nc1cccc2ncccc12,i,i,i,i,1.1,18%*,i,-1,-6
Cc1ccccc1-n1nc(CSc2nc3ccccc3[nH]2)c(-c2ccccc2)c1N,i,i,i,i,-1.2,/,/,/,/
COCCn1cnc2c1c(=O)n(CC(=O)OCC#N)c(=O)n2Cc1ccccc1,i,i,i,i,-1.4,/,/,/,/
CN(C)c1ncc(S(=O)(=O)c2ccccc2)c(-c2ccccc2Cl)n1,i,100*,i,i,1.6,i,i,-1,-10
O=C(O)c1cccc(S(=O)(=O)NCC2COc3ccccc3O2)c1 (stereo not drawn),i,/,/,i,/,/,/,/,/
CCOC(=O)C(=O)Nc1ccc(S(=O)(=O)Nc2ncccn2)cc1,i,25*,i,i,0.88,i,i,-1.1,2
COC(=O)c1cc(CSc2nc3ccccc3c(=O)n2C)oc1C,i,100*,i,i,-0.27,34%*,i,-1.1,-12
CCOc1ccccc1N(CC(=O)NC1CCCC1)C(=O)CCCC(=O)Nc1ccccn1,i,i,i,i,0.03,/,/,/,/
COc1ccccc1C(=O)NCCCN1CCCC1=O,i,25*,i,i,0.14,i,i,-1.1,-16
O=C(O)C(C1CCCCC1)C1(O)CCCC1 (stereo not drawn),i,/,/,i,/,/,/,/,/
O=C(Nc1ccc(Cl)c(NC(=O)c2cccs2)c1)c1ccco1,i,i,i,i,-1.6,/,/,/,/
Clc1ccc(-c2nnc(CSc3nnc(-c4cccs4)n3Cc3ccccc3)o2)cc1,i,25*,i,-8.8*,-1.4,42%*,i,-0.99,-22
O=C(C1=C(O)/C(=C/c2ccc(O)cc2)CCC1)C(F)(F)F,i,25*,i,i,-1.3,i,i,-0.93,-21
SMILES,TMEM16A act,ANO1 block,KCNK9 block,KCNK3 block,Kir21 block,TMEM16A reconf,HEK293 Ca mobil,Parental YFP cnt,ClC-1 inh
CCN(Cc1ccccc1)S(=O)(=O)c1ccc(OC)c2ncccc12,i,i,i,i,-2.1,/,/,/,/
CCOC(=O)c1nnc(-c2ccc(C)cc2)nc1Sc1ccc(Cl)cc1,i,i,i,i,-1.2,/,/,/,/
CO/N=C/c1ccc(N2CCN(C(=O)c3ccc(Cl)cc3Cl)CC2)c([N+](=O)[O-])c1,i,100*,i,i,1.5,/,/,/,/
CCOC(=O)c1ccccc1NC1c2ccccc2C(=O)N1c1cc(C)ccn1 (stereo not drawn),i,100*,i,i,0.92,i,i,-0.98,0
CC(C)CN(C(=O)COC(=O)c1ccccc1SCC(=O)N1CCCC1)C1CCS(=O)(=O)C1 (stereo not drawn),i,/,/,i,/,/,/,/,/
CSCC[C@H](NC(=O)OC(C)(C)C)c1nnc(SCc2ccc(F)cc2)o1,i,100*,i,i,-3.2,i,i,-0.94,-3
N#Cc1cc(N)ccc1Sc1ccccc1,i,i,i,i,-1.5,/,/,/,/
O=C(NCc1cccs1)C(=O)c1cn(CC(=O)N2CCOCC2)c2ccccc12,i,i,i,i,0.26,/,/,/,/
CSc1nnc(-c2cc(Br)ccc2N=Cc2c(C)[nH]n(-c3ccccc3)c2=O)c(=O)[nH]1,i,i,i,i,0.04,/,/,/,/
COc1ccc(CNc2ccc(-c3ccc(OC)cc3)nn2)cc1,i,100*,i,i,1.5,i,i,-0.54,-4
CCN(CC)C(=O)CCCc1c[nH]c2ccccc12,i,i,i,i,0.31,/,/,/,/
O=C(c1c[nH]c2ccccc12)N1CCOCC1,i,i,i,i,0.13,/,/,/,/
O=C(NC(Cc1ccccc1)c1ccc2c(c1)OCCCO2)c1ccc(F)cc1 (stereo not drawn),i,25*,i,i,-0.54,i,i,-1,-2

# Assay outcomes (PubChem BioAssay)
